{"source": "PubChem BioAssay (EPA / NIEHS)", "note": "Inconclusive results are not listed. Active and inactive are the calls of the source. Rule for the calls: active = hit-call score of the fitted dose curve at least 0.9, where 1 is the maximum; inconclusive = response in the unintended direction; inactive = score below 0.9.", "data": [{"experiment": "Tanguay_ZF_120hpf_PFIN_legacy: (Legacy) Oregon State University Tanguay Lab 120 Hour Post-fertilization zebrafish Assay for Pectoral Fin Malformation (AID 2283648);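 note: each larva judged yes or no for fin defect by brightfield with dead larvae skipped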", "procedure": "Tanguay_ZF_120hpf_legacy is a whole embryo, multiplexed endpoint assay using zebrafish larvae exposed for 120 hours post fertilization on a 96-well plate.Tanguay_ZF_120hpf_PFIN_legacy is one of one assay component(s) measured or calculated from the Tanguay_ZF_120hpf_legacy assay. It is designed to make measurements of zebrafish development as detected with brightfield microscopy of developing zebrafish embryos.Data from the assay component Tanguay_ZF_120hpf_PFIN_legacy was analyzed into 1 assay endpoints. This assay endpoint, Tanguay_ZF_120hpf_PFIN_legacy, was analyzed in the positive analysis fitting direction relative to DMSO as the negative control and baseline of activity. Using a type of morphology reporter, gain-of-signal activity can be used to understand changes in developmentals as they relate to the whole embryo. To generalize the intended target to other relatable targets, this assay endpoint is annotated to the zebrafish development intended target family, where the subfamily is pectoral fin morphogenesis.\nZebrafish husbandry: Tropical 5D wild-type adult zebrafish were housed in at an approximate density of 1000 per 100 gallon tank at the Sinnhuber Aquatic Research Laboratory, Oregon State University, Corvallis, OR. Each tank was kept at standard laboratory conditions of 28C on a 14-h light/10-h dark photoperiod in fish water consisting of reverse osmosis water supplemented with a commercially available salt (Instant Ocean). Spawning funnels were placed into the tanks the night prior, and embryos were collected and staged. To increase bioavailability, the chorion was enzymatically removed using pronase (63.6mg/ml, >/= 3.5U/mg, Sigma-Aldrich: P5147) at 4 hours post fertilization (hpf) using a custom automated dechorionator.Chemical exposures: Six hpf dechorionated embryos were placed 1 embryo per well in a 96-well plate prefilled with 90 ul of EM using automated embryo placement systems (AEPS). Ten microliters of each row of dilution plate 2 was added to 2 exposure plates. The final DMSO concentration used was 0.64% (vol/vol). Thirty-two embryos were also exposed to 5uM trimethyltin chloride (positive control). Plates were sealed to prevent evaporation and foil covered to reduce light exposure and kept in a 28C incubator. Embryos were statically exposed until 120 hpf. At 24 hpf, embryos were assessed for photomotor response using a custom photomotor response analysis tool (PRAT) and for developmental toxicity endpoints (MO24: mortality at 24 hpf, DP: developmental progression, SM: spontaneous movement, and NC: notochord distortion). At 120 hpf, locomotor activity was measured using Viewpoint Zebralab and assessed for 18 endpoints. Zebrafish acquisition and analysis program (ZAAP), a custom program designed to inventory, acquire, and manage zebrafish data, was used to collect developmental endpoints as either present or absent (i.e., binary responses were recorded). If mortality occurred for an embryo (at either 24 or 120 hpf), the non-mortality endpoints were not measured.", "values": [{"compound": "CCOP(=S)(OCC)SCSC(C)(C)C", "outcome": "inactive"}, {"compound": "C1CC2OC2CC1C1CO1", "note": "(stereo not given)", "outcome": "inactive"}, {"compound": "c1ccc(-c2ccccc2)cc1", "outcome": "inactive"}, {"compound": "C[C@]12CCC(=O)C=C1CC[C@@H]1[C@@H]2CC[C@]2(C)C(=O)CC[C@@H]12", "AC50": "35.1 µM (active)"}, {"compound": "CCC(C)(c1ccc(O)cc1)c1ccc(O)cc1", "AC50": "44.7 µM (active)"}, {"compound": "CO/C=C(/C(=O)OC)c1ccccc1COc1cccc(C(F)(F)F)n1", "AC50": "5.66 µM (active)"}, {"compound": "O=C(O)C(F)(F)C(F)(F)C(F)(F)C(F)(F)C(F)(F)C(F)(F)C(F)(F)C(F)(F)F", "outcome": "inactive"}, {"compound": "Oc1ccc(Cl)cc1Cl", "outcome": "inactive"}, {"compound": "Cc1cc(-c2ccc(N)c(C)c2)ccc1N", "outcome": "inactive"}, {"compound": "COS(=O)(=O)OC", "outcome": "inactive"}, {"compound": "O=C(O)C(F)(F)C(F)(F)C(F)(F)C(F)(F)C(F)(F)F", "outcome": "inactive"}, {"compound": "CCNc1nc(NC(C)C)nc(SC)n1", "outcome": "inactive"}, {"compound": "Cc1cc2c3c(c1)C(c1ccccc1)=N[C@@H](NC(=O)c1ccncc1)C(=O)N3CC2", "outcome": "inactive"}, {"compound": "CCCCCCCCOC(=O)c1ccccc1C(=O)OCCCCCCCC", "outcome": "inactive"}, {"compound": "Cc1cc(O)ccc1Cl", "outcome": "inactive"}, {"compound": "CCCCCCOC(=O)c1ccccc1C(=O)OCCCCCC", "outcome": "inactive"}, {"compound": "CCC(=O)O[C@H]1CC[C@H]2[C@@H]3CCC4=CC(=O)CC[C@]4(C)[C@H]3CC[C@]12C", "outcome": "inactive"}, {"compound": "Cc1ccccc1CO[C@@H]1C[C@@]2(C(C)C)CC[C@]1(C)O2", "outcome": "inactive"}, {"compound": "CN(C)CCO", "outcome": "inactive"}, {"compound": "Nn1cnnc1", "outcome": "inactive"}, {"compound": "Cc1ccccc1[N+](=O)[O-]", "outcome": "inactive"}, {"compound": "CCOC(=O)C(O)(c1ccc(Cl)cc1)c1ccc(Cl)cc1", "outcome": "inactive"}, {"compound": "O=NN(c1ccccc1)c1ccccc1", "outcome": "inactive"}, {"compound": "ClC1=C(Cl)[C@]2(Cl)[C@@H]3[C@H]4C[C@H]([C@@H]5O[C@H]45)[C@@H]3[C@@]1(Cl)C2(Cl)Cl", "outcome": "inactive"}, {"compound": "NS(=O)(=O)C(F)(F)C(F)(F)C(F)(F)C(F)(F)C(F)(F)C(F)(F)C(F)(F)C(F)(F)F", "outcome": "inactive"}, {"compound": "CC(c1ccc(O)cc1)(c1ccc(O)cc1)c1ccc(O)cc1", "outcome": "inactive"}, {"compound": "O=S(=O)(O)C(F)(F)C(F)(F)C(F)(F)C(F)(F)C(F)(F)C(F)(F)F", "outcome": "inactive"}, {"compound": "Cc1ccc(O)c(C)c1", "outcome": "inactive"}, {"compound": "CC1=C2C[C@H]3[C@@H](CC=C4C[C@@H](O)CC[C@@]43C)[C@@H]2CC[C@]12O[C@@H]1C[C@H](C)CN[C@H]1[C@H]2C", "AC50": "21.8 µM (active)"}, {"compound": "CCC(C)c1cc([N+](=O)[O-])cc([N+](=O)[O-])c1O", "note": "(stereo not given)", "outcome": "inactive"}, {"compound": "COc1ccc(O)c(C(C)(C)C)c1", "outcome": "inactive"}, {"compound": "Clc1ccc(C(c2ccccc2Cl)C(Cl)(Cl)Cl)cc1", "note": "(stereo not given)", "outcome": "inactive"}, {"compound": "N#Cc1ccc(N(CC(N)=O)CC(F)(F)F)cc1C(F)(F)F", "outcome": "inactive"}, {"compound": "CCC(C)(CC)c1cc(NC(=O)c2c(OC)cccc2OC)on1", "outcome": "inactive"}, {"compound": "CC#Cc1cc(C)nc(Nc2ccccc2)n1", "outcome": "inactive"}, {"compound": "ClC(Cl)=C(c1ccc(Cl)cc1)c1ccc(Cl)cc1", "outcome": "inactive"}, {"compound": "Cc1ccccc1O", "outcome": "inactive"}, {"compound": "CCCN(CCC)N=O", "outcome": "inactive"}, {"compound": "Nc1ccc(-c2ccc(N)cc2)cc1", "outcome": "inactive"}, {"compound": "CCCCCCCCCC[N+](C)(C)CCCCCCCCCC", "outcome": "inactive"}]}]}
